Laboratory results as given in PubChem BioAssay (NCATS).
Unmarked numbers belong to inactive results. Results filed as inconclusive are left out. Where a call stands in place of a potency, no number is given. Activity calls are given as the source filed them. Unless noted, calls come from the whole dose curve; as a rule, active = well fitted curve in the direction sought with a large enough effect; inconclusive = small, poorly fitted or top-dose-only effect, or another doubt; inactive = no such curve, though single readings can be large; an effect the other way counts as inactive or inconclusive.

Tests used:
[1] = target: Mitogen-activated protein kinase 10 (Mus musculus) (UniProt Q61831); experiment: JNK3 AlphaScreen Assay (AID 530; active = well fitted curve in either direction with a large enough effect, not every such curve was filed as active;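 note: kinase came from lysate of stimulated human HepG2 cells; signal reports phosphorylation of biotinylated GST-cJun 1-79 at Ser73 with 10 µM ATP; series mostly up to about 57 µM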)
In short: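 Inhibitors reduce antibody binding to phosphorylated biotin-cJun, lowering AlphaScreen luminescence. Lysates from HepG2 cells pre-activated by IL-1beta plus TNF-alpha supplied JNK3; compounds were titrated.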

[2] = Viability counterscreen for antagonist of constitutive androstane receptor (CAR) against the NCATS DSHEA and TCM libraries (AID 1794837);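 note: compound exposure lasted 24 h before viability reading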
In short: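 Viability was measured by CellTiter-Fluor fluorescence (405/540 nm, 1 hr) in HepG2-CYP2B6-hCAR cells. Cells were co-treated 24 hr with 48 uM CITCO (final), antagonist mode, and test substances.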

[3] = Viability counterscreen for agonist of constitutive androstane receptor (CAR) against the NCATS DSHEA and TCM libraries (AID 1794838)
In short: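 Cell viability, from CellTiter-Fluor fluorescence (405/540 nm), was scored after a 24 h, 37C exposure of HepG2 cells carrying CYP2B6 reporter and hCAR to test substances in presence of 0.75 uM PK11195.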

[4] = HepG2 viability counterscreen (readout 2: ATP content) against the NCATS DSHEA and TCM libraries (AID 1794840);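 note: HepG2 cells exposed to substances for about 24 h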
In short: (§1)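 Readout 1: cellular protease activity, GF-AFC substrate (25 uM final, 30 min, fluorescence 380/510 nm). Readout 2: ATP content by CellTiter-Glo luminescence after 30 min at RT. Both follow ~24 h exposure of HepG2 cells (1,000/well) to substances.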

[5] = HepG2 viability counterscreen (readout 1: protease activity) against the NCATS DSHEA and TCM libraries (AID 1794841);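 note: cells exposed to compounds for about 24 h before the protease read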
In short: as §1

[6] = target: Cytochrome P450 3A4 (Homo sapiens) (UniProt P08684); experiment: qHTS for inhibitors of CYP3A4 against the NCATS DSHEA and TCM libraries (AID 1919971);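 note: inhibition lowers luminescence from luciferin made by CYP3A4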
Cytochrome P450 3A4 (Homo sapiens), sequence (P08684 whole entry, looked up, canonical isoform): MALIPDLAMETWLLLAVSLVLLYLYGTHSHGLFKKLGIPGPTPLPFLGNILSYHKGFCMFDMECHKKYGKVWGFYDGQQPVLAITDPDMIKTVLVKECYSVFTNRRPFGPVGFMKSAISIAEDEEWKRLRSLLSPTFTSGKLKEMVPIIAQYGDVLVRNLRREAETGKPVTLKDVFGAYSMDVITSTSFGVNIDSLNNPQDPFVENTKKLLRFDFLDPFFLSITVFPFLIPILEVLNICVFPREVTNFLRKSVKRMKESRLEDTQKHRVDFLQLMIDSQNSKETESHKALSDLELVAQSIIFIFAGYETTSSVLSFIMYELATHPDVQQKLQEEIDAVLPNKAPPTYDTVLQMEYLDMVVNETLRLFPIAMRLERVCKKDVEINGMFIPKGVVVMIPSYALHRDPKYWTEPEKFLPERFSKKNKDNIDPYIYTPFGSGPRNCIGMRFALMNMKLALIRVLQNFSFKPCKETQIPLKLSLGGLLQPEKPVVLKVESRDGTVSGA
In short: (§2)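 Read-out is luminescence after P450-Glo detection (30 min, RT). Before that: 15 min compound–enzyme preincubation, then 30-45 min reaction with 1x NADPH regeneration solution, substrate concentration isoform-specific.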

[7] = target: Cytochrome P450 2D6 (Homo sapiens) (UniProt P10635); experiment: qHTS for inhibitors of CYP2D6 against the NCATS DSHEA and TCM libraries (AID 1919972); note: potency is the fitted concentration of half-maximal effect
Cytochrome P450 2D6 (Homo sapiens), sequence (P10635 whole entry, looked up): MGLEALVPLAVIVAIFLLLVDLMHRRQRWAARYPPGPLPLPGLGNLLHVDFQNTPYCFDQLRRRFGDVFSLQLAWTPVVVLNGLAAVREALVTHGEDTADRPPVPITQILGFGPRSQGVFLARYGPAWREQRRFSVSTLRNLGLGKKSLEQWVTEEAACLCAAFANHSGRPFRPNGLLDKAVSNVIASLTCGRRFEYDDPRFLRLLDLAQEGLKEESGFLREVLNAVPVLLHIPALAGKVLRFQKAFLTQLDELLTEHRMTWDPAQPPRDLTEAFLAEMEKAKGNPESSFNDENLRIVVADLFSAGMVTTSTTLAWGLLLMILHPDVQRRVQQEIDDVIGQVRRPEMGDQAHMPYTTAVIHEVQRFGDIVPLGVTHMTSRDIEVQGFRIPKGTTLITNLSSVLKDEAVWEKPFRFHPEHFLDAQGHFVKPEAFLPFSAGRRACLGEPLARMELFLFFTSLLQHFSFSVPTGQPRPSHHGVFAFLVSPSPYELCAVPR
In short: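 Luminescent P450-Glo read-out of CYP2D6 turnover of a luciferin substrate after NADPH-driven reaction of 30-45 min at room temperature. Compounds were first preincubated 15 min with enzyme at titrated concentrations; quinidine was the intraplate control.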

[8] = KB-3-1 P-gp reporter qHTS against the NCATS DSHEA and TCM libraries (AID 1919975)
In short: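 Cell viability by CellTiter-Glo luminescence following ~72 h compound exposure (concentration-response). Uses parental, non-P-gp-overexpressing KB-3-1 line, 500 cells/well in DMEM/10% FBS, attached ~4 h before dosing.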

[9] = qHTS Counterscreen for compound interference against the NCATS DSHEA and TCM libraries (AID 1919978); conditions: firefly luciferase detection reagent interference, luminescence;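 note: compounds preincubated with 1 µM D-luciferin or buffer before detection reagent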
In short: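 With 1 uM D-luciferin or phosphate buffer only, compounds at final 19.5 nM–39.8 uM were incubated for 15 min at room temperature. Luciferase detection reagent was then added, and luminescence was measured after a further 30 min at room temperature.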

[10] = Dual reporter qHTS for agonist of Pregnane X Receptor (hPXR) against the NCATS DSHEA and TCM libraries: Fluorescence readout (AID 1920058)
In short: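 HepG2 hPXR-Luc, 2000 cells/well, 5 h attach; cpds ~24 h, 37 °C/5% CO2; CellTiter-Fluor 1 h; fluor. Ex/Em 405/540 nm = viability.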

[11] = target: Nuclear receptor subfamily 1 group I member 2 (Homo sapiens) (UniProt O75469); experiment: Dual reporter qHTS for agonist of Pregnane X Receptor (hPXR) against the NCATS DSHEA and TCM libraries: Luminescence readout (AID 1920059)
Nuclear receptor subfamily 1 group I member 2 (Homo sapiens), sequence (O75469 whole entry, looked up): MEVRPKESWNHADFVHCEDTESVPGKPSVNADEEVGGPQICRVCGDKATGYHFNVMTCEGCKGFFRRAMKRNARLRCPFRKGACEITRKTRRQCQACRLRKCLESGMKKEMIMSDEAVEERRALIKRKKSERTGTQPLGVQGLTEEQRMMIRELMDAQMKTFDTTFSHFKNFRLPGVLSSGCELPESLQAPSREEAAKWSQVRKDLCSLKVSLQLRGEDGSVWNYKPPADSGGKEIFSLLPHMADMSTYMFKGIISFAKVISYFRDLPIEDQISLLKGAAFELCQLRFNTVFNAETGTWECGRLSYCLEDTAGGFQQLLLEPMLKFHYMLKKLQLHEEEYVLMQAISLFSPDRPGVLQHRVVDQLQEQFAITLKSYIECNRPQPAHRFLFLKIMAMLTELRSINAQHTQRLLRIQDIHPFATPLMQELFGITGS
In short: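 hPXR-LucHepG2 cells in phenol red-free DMEM with 5% charcoal-stripped FBS, 2000 cells/well, attached 5 h, then exposed 24 h at 37C to compounds; rifampicin as positive agonist control (2.8 nM–92 uM). Luciferase luminescence read.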

[12] = target: Nuclear receptor subfamily 1 group I member 2 (Homo sapiens) (UniProt O75469); experiment: Dual reporter qHTS for antagonist of Pregnane X Receptor (hPXR) against the NCATS DSHEA and TCM libraries: Luminescence Readout (AID 1920060);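 note: HepG2 cells carrying hPXR luciferase reporter stimulated with rifampicin at 2 µM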
In short: (§3)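 Antagonist mode: rifampicin 2 uM final co-added with compounds to hPXR-LucHepG2 cells for 24 h at 37C. Viability by CellTiter-Fluor, Ex/Em 405/540 nm, 1 h; reporter by ONE-Glo luminescence.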

[13] = Dual reporter qHTS for antagonist of Pregnane X Receptor (hPXR) against the NCATS DSHEA and TCM libraries: Fluorescence Readout (AID 1920061)
In short: as §3

[14] = target: Nuclear receptor subfamily 1 group I member 3 (Homo sapiens) (UniProt Q14994); experiment: Primary qHTS for agonist of constitutive androstane receptor (CAR) against the NCATS DSHEA and TCM libraries (AID 1794839);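 note: HepG2 cells expressing human CAR with a CYP2B6 reporter plus PK11195 antagonist; luciferase reporter luminescence read with ONE-Glo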
Nuclear receptor subfamily 1 group I member 3 (Homo sapiens), sequence (Q14994 whole entry, looked up): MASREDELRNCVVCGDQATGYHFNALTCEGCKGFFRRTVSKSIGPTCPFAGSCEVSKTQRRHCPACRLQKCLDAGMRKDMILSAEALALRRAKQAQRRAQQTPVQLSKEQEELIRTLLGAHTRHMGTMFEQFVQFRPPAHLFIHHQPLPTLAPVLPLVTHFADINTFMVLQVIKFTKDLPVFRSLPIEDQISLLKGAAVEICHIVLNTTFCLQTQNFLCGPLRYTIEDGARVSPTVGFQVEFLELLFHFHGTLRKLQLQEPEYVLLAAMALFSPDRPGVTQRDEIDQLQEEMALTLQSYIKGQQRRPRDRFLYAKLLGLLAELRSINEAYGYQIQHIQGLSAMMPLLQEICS
In short: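 Agonist mode in presence of hCAR antagonist PK11195 (0.75 µM final): test substances, 24 h, 37 °C, on HepG2-CYP2B6-hCAR cells. Same-well readouts: fluorescence viability, then ONE-Glo luminescence; CITCO as reference agonist.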

[15] = target: Cytochrome P450 2C9 (Homo sapiens) (UniProt P11712); experiment: qHTS for inhibitors of CYP2C9 against the NCATS DSHEA and TCM libraries (AID 1919973); note: potency is the fitted concentration of half-maximal effect
Cytochrome P450 2C9 (Homo sapiens), sequence (P11712 whole entry, looked up): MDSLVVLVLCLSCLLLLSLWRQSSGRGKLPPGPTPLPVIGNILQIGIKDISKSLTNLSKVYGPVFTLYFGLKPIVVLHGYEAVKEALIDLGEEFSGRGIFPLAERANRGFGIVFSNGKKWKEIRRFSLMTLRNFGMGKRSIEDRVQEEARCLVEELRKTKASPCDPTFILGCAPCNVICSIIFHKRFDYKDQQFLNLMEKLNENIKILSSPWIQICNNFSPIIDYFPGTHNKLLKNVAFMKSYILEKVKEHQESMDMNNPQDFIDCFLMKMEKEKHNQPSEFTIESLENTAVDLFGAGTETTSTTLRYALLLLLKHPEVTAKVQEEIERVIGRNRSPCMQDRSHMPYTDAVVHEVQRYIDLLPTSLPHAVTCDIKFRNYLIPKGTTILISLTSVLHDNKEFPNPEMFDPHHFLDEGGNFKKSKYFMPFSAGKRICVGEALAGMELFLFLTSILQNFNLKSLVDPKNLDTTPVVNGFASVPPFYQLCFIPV
In short: as §2

[16] = target: Cytochrome P450 2C19 (Homo sapiens) (UniProt P33261); experiment: qHTS for inhibitors of CYP2C19 against the NCATS DSHEA and TCM libraries (AID 1919974);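 note: luminescence from luciferin released by CYP2C19 oxidation of a pro-luciferin substrate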; note: potency is the fitted concentration of half-maximal effect
Cytochrome P450 2C19 (Homo sapiens), sequence (P33261 whole entry, looked up): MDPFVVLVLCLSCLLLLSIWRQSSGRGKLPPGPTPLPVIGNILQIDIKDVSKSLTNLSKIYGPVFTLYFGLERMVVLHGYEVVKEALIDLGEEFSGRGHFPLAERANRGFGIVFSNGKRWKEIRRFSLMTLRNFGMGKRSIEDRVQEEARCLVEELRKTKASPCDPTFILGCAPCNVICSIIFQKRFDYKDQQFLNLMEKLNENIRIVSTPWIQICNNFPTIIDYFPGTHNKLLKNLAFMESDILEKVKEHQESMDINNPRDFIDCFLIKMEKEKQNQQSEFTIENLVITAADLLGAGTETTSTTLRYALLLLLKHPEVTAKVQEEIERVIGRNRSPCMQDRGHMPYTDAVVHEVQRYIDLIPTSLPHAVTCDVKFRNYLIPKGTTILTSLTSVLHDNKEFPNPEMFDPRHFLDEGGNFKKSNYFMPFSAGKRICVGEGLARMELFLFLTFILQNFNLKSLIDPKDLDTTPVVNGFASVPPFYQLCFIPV
In short: as §2

[17] = target: Cytochrome P450 1A2 (Homo sapiens) (UniProt P05177); experiment: qHTS for inhibitors of CYPIA2 against the NCATS DSHEA and TCM libraries (AID 1919976);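 note: light from luciferin formed by CYP1A2 from a pro-luciferin substrate; series mostly up to about 37 µM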
Cytochrome P450 1A2 (Homo sapiens), sequence (P05177 whole entry, looked up): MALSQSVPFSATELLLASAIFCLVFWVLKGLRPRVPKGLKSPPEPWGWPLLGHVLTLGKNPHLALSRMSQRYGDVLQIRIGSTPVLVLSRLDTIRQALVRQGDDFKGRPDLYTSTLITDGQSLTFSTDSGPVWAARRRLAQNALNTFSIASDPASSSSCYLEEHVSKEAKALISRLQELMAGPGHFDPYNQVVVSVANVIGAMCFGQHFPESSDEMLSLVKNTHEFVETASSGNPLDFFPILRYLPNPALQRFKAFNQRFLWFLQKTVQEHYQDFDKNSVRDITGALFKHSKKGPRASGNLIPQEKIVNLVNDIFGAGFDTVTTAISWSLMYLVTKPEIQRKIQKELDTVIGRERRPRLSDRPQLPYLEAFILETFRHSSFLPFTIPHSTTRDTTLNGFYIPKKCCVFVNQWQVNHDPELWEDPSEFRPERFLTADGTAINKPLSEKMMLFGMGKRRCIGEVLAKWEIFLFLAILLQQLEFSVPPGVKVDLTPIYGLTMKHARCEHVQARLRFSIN
In short: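 CYP1A2 + luciferin substrate, 100 mM KPO4-type buffer; cmpd 15 min RT; 1x NADPH regen, 30-45 min RT dark; detection reagent 30 min RT; luminescence. Minus-enzyme wells as background; furafylline intraplate control.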

SMILES	Potency [1]	outcome [2]	outcome [3]	outcome [4]	outcome [5]	Potency [6]	Potency [7]	outcome [8]	max response [9]	outcome [10]	Potency [11]	outcome [12]	outcome [13]	Potency [14]	Potency [15]	Potency [16]	Potency [17]
CC1=C2[C@H](/C=C(\C)C(=O)O)CC[C@@H](C)[C@H]2CC1	inactive	inactive	inactive	inactive	inactive	inactive	inactive	inactive	1.69%	inactive	inactive	inactive	inactive	–	–	–	–
C=C(C)C(CC=C(C)C)CC12CC(CC=C(C)C)C(C)(C)C(CC=C(C)C)(C(=O)/C(=C(\O)c3ccc(O)c(O)c3)C1=O)C2=O (stereo not drawn)	–	inactive	inactive	inactive	inactive	–	28.2 µM (active)	–	3.47%	inactive	–	inactive	inactive	inactive	15.8 µM (active)	25.1 µM (active)	–
O=c1cc(-c2ccc(O)cc2)oc2cc(O[C@@H]3O[C@H](CO)[C@@H](O)[C@H](O)[C@H]3O[C@@H]3OC[C@](O)(CO)[C@H]3O)cc(O)c12	–	inactive	inactive	inactive	inactive	–	inactive	inactive	5.67%	inactive	inactive	inactive	inactive	inactive	8.91 µM (active)	–	–
O=C(O)[C@H]1O[C@@H](Oc2c(-c3ccc(O)c(O)c3)oc3cc(O)cc(O)c3c2=O)[C@H](O)[C@@H](O)[C@@H]1O	–	inactive	inactive	inactive	inactive	–	inactive	inactive	3.23%	inactive	inactive	inactive	inactive	inactive	14.1 µM (active)	3.98 µM (active)	–
CC(C)=CCC[C@](C)(O[C@@H]1O[C@H](CO)[C@@H](O)[C@H](O)[C@H]1O)[C@H]1CC[C@]2(C)[C@@H]1[C@H](O)C[C@@H]1[C@@]3(C)CC[C@H](O)C(C)(C)[C@@H]3[C@@H](O[C@@H]3O[C@H](CO)[C@@H](O)[C@H](O)[C@H]3O[C@@H]3O[C@@H](C)[C@H](O)[C@@H](O)[C@H]3O)C[C@]12C	–	inactive	inactive	inactive	inactive	–	inactive	inactive	0.587%	inactive	inactive	inactive	inactive	inactive	inactive	inactive	inactive
OCC1=C[C@@H](O)[C@@H]2C=CO[C@@H](OC3O[C@H](CO)[C@@H](O)[C@H](O)[C@H]3O)[C@H]12 (stereo partly drawn)	–	inactive	inactive	inactive	inactive	–	inactive	inactive	1.01%	inactive	inactive	inactive	inactive	inactive	inactive	inactive	–
CC(C)(O)[C@@H]1CC[C@](C)([C@H]2[C@@H](O)C[C@@]3(C)[C@@H]4C[C@H](O)[C@H]5C(C)(C)[C@@H](O[C@@H]6OC[C@@H](O)[C@H](O)[C@H]6O[C@@H]6O[C@H](CO)[C@@H](O)[C@H](O)[C@H]6O)CC[C@@]56C[C@@]46CC[C@]23C)O1	–	inactive	inactive	inactive	inactive	–	inactive	inactive	4.11%	inactive	inactive	inactive	inactive	–	inactive	–	–
